Reference: PubChem BioAssay
A number with no mark means an inactive call. No rule for the calls is given here.

Experiment: blockers of DNA damage checkpoint Chk1 activation – imaging, HeLa, hydroxyurea, phospho-Chk1 nuclear intensity, primary screen (AID 1187); also: test concentration not given here
Settings: hydroxyurea-induced phospho-Chk1 immunofluorescence imaging, higher = more signal
With `CC(=O)OCC1C2CC[C@H]3C(OCc4ccc(F)cc4C(F)(F)F)OC[C@]4(C)[C@H]3C2=C(CN4C(=O)OC(C)(C)C)[C@H](C)C1COC(C)=O` (stereo not given in full) the z-score was 0.833. `O=C1[C@H]2C=C(I)[C@H](C[C@@H]2c2ccccc2)[C@@]12CO2` gave a z-score of -0.0968. `NC(=O)N1C(=O)C2C(C1=O)C1C=C(CCCO)C2C(c2ccc(CN3CCCC3)cc2)N1Cc1sc2ccccc2c1Cl` (stereo not given) showed a z-score of 0.175. In the case of `CCCCC(=C=CC[C@H](O)c1ccc(CO)o1)CCO`, the z-score is reported as 0.392. `O=C(NCC(O)CO)C1N=C(c2ccc(OCCCO)cc2)N(c2ccccc2)O1` (stereo not given) gave a z-score of -0.257. In the case of `CCCCCC1=C2CNC(CC(C)C)(C(=O)OC)C=C2C(C)C1=O` (stereo not given), the z-score is reported as 0.856. `COc1ccc([Si](C)(C)[C@H]2[C@H](CC(=O)N3CCC[C@H]3CO)O[C@@]3(C(=O)N(Cc4ccc(N5CCCCC5=O)cc4)c4ccccc43)[C@@H]2C)cc1` gave a z-score of 0.241. For `CN(C)CCCCNC(=O)[C@H]1C[C@H]2C(=O)N3CCC[C@H]3C(=O)N2[C@H]1c1cccc(OCCO)c1`, the z-score was 0.0695. In the case of `C=CCC(OC(C)=O)[C@@H]1[C@@H](N(Cc2ccc(-c3ccccc3)cc2)C(=O)c2cccc3ccccc23)c2cc(OCCCO)ccc2N1C(=O)Cc1ccc(OC)cc1` (stereo not given in full), the z-score is reported as 0.0017. For `COc1ccc(C(=O)Nc2ccc3c(c2)[C@@]2(O[C@H](CCO)[C@@H]([Si](C)(C)c4ccc(OC)cc4)[C@@H]2C)C(=O)N3Cc2ccccc2)cc1`, the z-score was 0.518. Work on `CCOC(=O)C1=CCC(c2cc3ccccc3[nH]2)N(CCN2CC(C(=O)OCC)=CCC2c2cc3ccccc3[nH]2)C1` (stereo not given) yielded a z-score of -0.497. Work on `CCCC[C@H]1OB(O)C[C@H]2C1=C(COc1ccccc1)C[C@H]1C(=O)C=CC(=O)[C@H]12` yielded a z-score of -0.274. `C=CCNC(=O)[C@H]1[C@@H]2C(=O)O[C@@H](c3ccccc3)[C@@H](c3ccccc3)N2[C@@H](c2ccc(OCCO)cc2)[C@]12C(=O)Nc1ccccc12` showed a z-score of 0.595. `O=C(NCc1ccccc1)[C@@H]1c2ccccc2C(=O)N(Cc2cc(C(F)(F)F)cc(C(F)(F)F)c2)[C@H]1c1ccc(CO)cc1` gave a z-score of -0.101. With `CN1C(=O)C2C(C3CC3)C=C3CN(Cc4cccc(Cl)c4)[C@@H]([C@@H](O)Cc4ccccc4)C3C2C1=O` (stereo not given in full) the z-score was -2.37. Compound `COc1ccc([Si](C)(C)[C@@H]2[C@@H](CC(=O)N3Cc4ccccc4C[C@H]3CO)O[C@]3(C(=O)N(Cc4cccc(N5CCOC5=O)c4)c4ccccc43)[C@H]2C)cc1` has a z-score of -0.695. For `C=C(COC)/C(=C/C[C@@H](OC(C)=O)c1ccccc1OCCO)c1cnc2ccccc2c1`, the z-score was -0.376. Compound `C=CCN1C(=O)[C@@]2(O[C@@H](CCn3cc([C@H](O)c4ccccc4)nn3)[C@H]([Si](C)(C)c3ccc(OC)cc3)[C@H]2C)c2cc(N3C(=O)c4cccc5cccc3c45)ccc21` has a z-score of 0.311. Compound `COc1ccc(C(O)C2C=CC3C(=O)N(c4ccccc4)C(=O)C3N2Nc2ccc([N+](=O)[O-])cc2)c2ccccc12` (stereo not given) has a z-score of -0.404. `C=C(CCCC)/C(=C/C[C@H](OC(=O)c1ccncc1)c1ccc(OCCO)cc1)c1cnc2ccccc2c1` showed a z-score of -0.869. Compound `CO[C@H]1O[C@H](CO)[C@@H](OC(=O)Nc2ccc3c(c2)OCO3)[C@H](OC(=O)Nc2ccccc2-c2ccccc2)[C@H]1OC(=O)Nc1ccccc1-c1ccccc1` has a z-score of 0.444. `CC1CC/C=C\[C@H]2OC34C=CCN(c5ccc(Cl)cc5)C(=O)[C@H]3N(CCCCCCO)C(=O)[C@]4(C)C2C(=O)O1` (stereo not given in full) showed a z-score of -0.187. In the case of `O=C1NC(=O)C2C1C=CC(C(O)c1ccc([N+](=O)[O-])cc1)N2Nc1ccccn1` (stereo not given), the z-score is reported as -0.347. `O=C(N1CCOCC1)[C@@]1(Cc2ccccc2)COC(c2ccc(OCCCO)cc2)=N1` gave a z-score of -0.504. `C=CCC(OC(C)=O)[C@@H]1[C@@H](N(Cc2cccc3ccccc23)C(=O)Cc2ccc(OC)cc2)c2cc(OCCCO)ccc2N1C(=O)Cc1ccc2ccccc2c1` (stereo not given in full) showed a z-score of 0.512. `COC(=O)C(CC#Cc1ccc2c(c1)[C@]1(C(=O)N2)[C@H](c2ccc(OCCO)cc2)N2[C@H](c3ccccc3)[C@H](c3ccccc3)OC(=O)[C@H]2[C@@H]1C(=O)N1CCCCCCC1)C(=O)OC` gave a z-score of -0.197. Compound `COCCCN1C(=O)[C@@]2(c3ccc([N+](=O)[O-])cc3)CC(=O)N(CC34CC5CC(CC(C5)C3)C4)[C@@H]2c2ccc(CO)cc21` has a z-score of -0.793. `CO[C@H]1O[C@H](CO)[C@@H](OC(=O)Nc2ccccc2-c2ccccc2)[C@H](OC(=O)Nc2ccccc2)[C@H]1OC(=O)Nc1ccccc1` showed a z-score of -0.15. Compound `COCCOC(=O)N1C(=O)[C@@]2(c3cc(C#CCC(C(=O)OC)C(=O)OC)ccc31)[C@H](C(=O)Nc1nc3ccccc3s1)[C@H]1C(=O)O[C@H](c3ccccc3)[C@H](c3ccccc3)N1[C@@H]2c1ccc(OCCO)cc1` has a z-score of 0.611. `O=C(NC1CC1)[C@@H]1c2ccccc2C(=O)N(Cc2cc(C(F)(F)F)cc(C(F)(F)F)c2)[C@H]1c1ccc(CO)cc1` gave a z-score of -0.394. In the case of `CC(C)C[C@@H]1NC(=O)[C@@H]2C[C@H](C(=O)NCCCCCCNC(=O)CS)[C@H](c3cccc(OCCO)c3)N2C1=O`, the z-score is reported as -0.358. `O=C1N(Cc2ccccc2)c2ccccc2C[C@@]12COC(c1ccc(OCCCO)cc1)=N2` gave a z-score of 0.311. For `CC(C)C(=C=CC[C@H](O)c1ccccc1OCCO)C[C@H](O)c1cc(Cl)cc(Cl)c1O`, the z-score was 0.353. Compound `CCCC#C[Si](O[C@H](CC)c1cn(Cc2ccccc2)nn1)(C(C)C)C(C)C` has a z-score of 0.0744. Compound `OCCCC1=CC(c2ccc(CN3CCCC3)cc2)N(Cc2cccc(OC(F)(F)F)c2)CC1` (stereo not given) has a z-score of 1.51.
